# Measurements taken from PubChem BioAssay.
# Activity calls are given as the source filed them.
# Legend:
# Albumin (Bos taurus) = Albumin (Bos taurus) (UniProt P02769); experiment: bovine serum albumin binders on microarray, profiling panel, artefact control for SMM control protein annotation, biochemical, small-molecule microarray, Alexa647 label, 635/667 nm fluorescence (AID 1118); settings: BSA-A647 binding, fluorescence 635 nm, higher = more signal;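 further: score merges 667 nm emission intensity and signal-to-noise per printed compound spot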
# Chain of Albumin (Bos taurus) (P02769 whole entry, looked up): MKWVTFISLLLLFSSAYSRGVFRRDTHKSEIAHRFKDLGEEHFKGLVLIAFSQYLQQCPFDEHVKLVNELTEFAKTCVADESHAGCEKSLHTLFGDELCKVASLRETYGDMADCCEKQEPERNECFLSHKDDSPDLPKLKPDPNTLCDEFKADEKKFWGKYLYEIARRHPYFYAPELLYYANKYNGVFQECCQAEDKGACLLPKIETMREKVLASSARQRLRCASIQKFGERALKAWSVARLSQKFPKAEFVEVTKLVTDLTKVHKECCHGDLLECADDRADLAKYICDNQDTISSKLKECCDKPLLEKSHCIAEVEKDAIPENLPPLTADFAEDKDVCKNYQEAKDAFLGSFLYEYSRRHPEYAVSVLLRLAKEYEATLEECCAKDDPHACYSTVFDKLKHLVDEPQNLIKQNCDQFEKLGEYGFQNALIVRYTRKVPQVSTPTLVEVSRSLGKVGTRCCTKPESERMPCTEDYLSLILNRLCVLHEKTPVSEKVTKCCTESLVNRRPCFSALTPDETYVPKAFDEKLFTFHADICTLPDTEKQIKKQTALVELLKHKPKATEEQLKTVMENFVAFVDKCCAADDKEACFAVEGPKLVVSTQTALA
# [1] = small-molecule microarray binders of probe aXIP, primary screen, biochemical, NeuroSMM set, 635/667 nm fluorescence (AID 1119); settings: higher = more signal, called active from +8 up or from −8 down;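 further: probe is the protein aXip251-270 applied at 1 µg/mL to compound-printed slides; binding of probe to printed compounds measured as 667 nm fluorescence plus signal to noise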
# [2] = small-molecule binders of probe aNOTCH3, primary screen, biochemical, small-molecule microarray, 635/667 nm fluorescence (AID 1120); settings: higher = more signal;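 further: probe is a biotin-tagged antibody raised against NOTCH3 rather than NOTCH3 protein; score merges spot fluorescence near 667 nm with spot signal to noise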
# [3] = small-molecule binders of probe aNOTCH2, primary screen, biochemical, small-molecule microarray, 635/667 nm fluorescence (AID 1121); settings: higher = more signal;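 further: score merges feature fluorescence read at 667 nm with its signal to noise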
# [4] = biological target: Carbonic anhydrase 2 (Homo sapiens) (UniProt P00918); experiment: CAII small-molecule binders, profiling panel, biochemical, small-molecule microarray, Alexa647-labelled CAII (AID 1122); settings: CAII-A647 binding fluorescence, higher = more signal
# [5] = COS7 lysate on small-molecule microarray, probe aHis, 635 nm (AID 1123); settings: COS7 cell lysate, fluorescence, higher = more signal;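 further: z-score combines 667nm fluorescence intensity with signal-to-noise per printed compound spot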
# [6] = compound binding in COS7 lysate, probe aLAP1, primary screen, cell lysate, small-molecule microarray (AID 1124); settings: probe aLAP1, fluorescence, higher = more signal;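 further: lysate comes from COS7 cells expressing LAP1 and is applied at 0.3 µg/mL; score merges spot fluorescence near 667 nm with signal-to-noise over triplicate slides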
# Sam68 (KHDRBS1) = experiment: Sam68 small-molecule binders, primary screen, biochemical, small-molecule microarray, 635 nm fluorescence (AID 1125); settings: small-molecule microarray binding, higher = more signal;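 further: score merges 667 nm channel intensity with signal to noise over triplicate slides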
# [7] = tested on: Chordin-like protein 2 (CHRDL2); experiment: CHRDL2 small-molecule binders, primary screen, biochemical, small-molecule microarray, 635 nm fluorescence (AID 1126); settings: small-molecule microarray binding, fluorescence 635 nm; higher = more signal;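 further: printed compound slides probed with Chrdl2 protein at 4 µg/mL for 1 h at 4 C; score merges 667 nm emission intensity with signal to noise over three replicate slides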
# [8] = biological target: Concanavalin-A (Canavalia ensiformis) (UniProt P02866); experiment: ConA small-molecule binders, primary screen, artefact control for SMM control protein annotation, biochemical, small-molecule microarray, Alexa647 label, 635 nm (AID 1127); settings: ConA-A647 binding fluorescence, higher = more signal;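 further: z combines 667 nm emission intensity with signal-to-noise across three replicate slides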
# Chain of Concanavalin-A (Canavalia ensiformis) (P02866 whole entry, looked up): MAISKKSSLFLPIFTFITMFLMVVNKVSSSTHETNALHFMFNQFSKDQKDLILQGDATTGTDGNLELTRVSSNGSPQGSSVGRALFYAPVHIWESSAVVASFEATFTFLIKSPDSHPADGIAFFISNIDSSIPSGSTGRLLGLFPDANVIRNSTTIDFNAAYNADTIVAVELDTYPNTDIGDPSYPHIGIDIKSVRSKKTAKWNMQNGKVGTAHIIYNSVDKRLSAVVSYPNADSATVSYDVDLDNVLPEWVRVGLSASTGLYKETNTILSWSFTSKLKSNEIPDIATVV
# [9] = anti-His antibody binders, primary screen, artefact control for SMM control protein annotation, biochemical, small-molecule microarray, 635 nm fluorescence (AID 1128); settings: anti-His Alexa647 antibody binding, higher = more signal;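 further: score merges feature fluorescence with signal-to-noise for each printed compound spot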
# [10] = tested on: Human papillomavirus type 1a E7 protein (residues 1-88); experiment: HPV1a E7 small-molecule binders, primary screen, biochemical, small-molecule microarray, residues 1-88, 635 nm (AID 1129); settings: small-molecule microarray binding, fluorescence 635 nm; higher = more signal
# [11] = biological target: Focal adhesion kinase 1 (Homo sapiens) (UniProt Q05397); experiment: small-molecule microarray binders of FAK, primary screen, biochemical, 635/667 nm fluorescence, BSA, DTT (AID 1130); settings: PTK2 binding, 635 nm fluorescence, higher = more signal;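 further: composite of spot emission at 667 nm and signal to noise over triplicate slides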
# Chain of Focal adhesion kinase 1 (Homo sapiens) (Q05397 whole entry, looked up): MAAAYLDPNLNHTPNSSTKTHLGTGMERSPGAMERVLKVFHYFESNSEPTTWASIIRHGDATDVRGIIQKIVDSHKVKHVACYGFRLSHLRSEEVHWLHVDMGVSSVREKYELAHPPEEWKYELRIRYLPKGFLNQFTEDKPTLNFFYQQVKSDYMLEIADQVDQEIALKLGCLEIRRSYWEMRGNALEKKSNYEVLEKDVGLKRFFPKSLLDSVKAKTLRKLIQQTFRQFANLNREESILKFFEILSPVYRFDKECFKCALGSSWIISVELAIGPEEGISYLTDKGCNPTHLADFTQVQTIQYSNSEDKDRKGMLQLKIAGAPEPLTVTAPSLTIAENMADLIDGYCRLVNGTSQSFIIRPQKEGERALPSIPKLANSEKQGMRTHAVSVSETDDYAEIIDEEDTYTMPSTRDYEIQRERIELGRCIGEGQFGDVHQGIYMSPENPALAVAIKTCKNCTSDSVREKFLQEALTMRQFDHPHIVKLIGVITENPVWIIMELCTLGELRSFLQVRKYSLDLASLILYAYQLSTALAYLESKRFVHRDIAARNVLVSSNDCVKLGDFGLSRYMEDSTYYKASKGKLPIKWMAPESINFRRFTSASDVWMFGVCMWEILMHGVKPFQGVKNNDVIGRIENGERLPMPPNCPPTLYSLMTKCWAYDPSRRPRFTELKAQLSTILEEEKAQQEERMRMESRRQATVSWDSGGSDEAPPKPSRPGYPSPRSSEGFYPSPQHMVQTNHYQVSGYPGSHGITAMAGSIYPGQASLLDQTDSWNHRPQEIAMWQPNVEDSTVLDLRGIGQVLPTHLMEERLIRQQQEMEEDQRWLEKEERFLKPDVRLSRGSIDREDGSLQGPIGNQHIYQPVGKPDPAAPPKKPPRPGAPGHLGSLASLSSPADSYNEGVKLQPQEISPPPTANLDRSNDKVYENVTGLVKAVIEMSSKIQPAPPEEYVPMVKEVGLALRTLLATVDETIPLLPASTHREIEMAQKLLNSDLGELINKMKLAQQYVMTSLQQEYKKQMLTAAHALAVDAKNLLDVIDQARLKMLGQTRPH
# [12] = tested on: Fibrinogen (Alexa647-labelled); experiment: fibrinogen binders on compound microarrays, profiling panel, artefact control for SMM control-protein annotation, biochemical, small-molecule microarray, 635/667 nm fluorescence (AID 1131); settings: fibrinogen-A647 binding fluorescence, higher = more signal;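 further: z-score merges 667 nm fluorescence with per-spot signal-to-noise over triplicate slides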
# [13] = biological target: Follistatin (Homo sapiens) (UniProt P19883); experiment: follistatin binders on small-molecule microarrays, primary screen, biochemical, small-molecule microarray, 635/667 nm fluorescence (AID 1132); settings: FST binding, 635 nm fluorescence, higher = more signal
# Chain of Follistatin (Homo sapiens) (P19883 whole entry, looked up): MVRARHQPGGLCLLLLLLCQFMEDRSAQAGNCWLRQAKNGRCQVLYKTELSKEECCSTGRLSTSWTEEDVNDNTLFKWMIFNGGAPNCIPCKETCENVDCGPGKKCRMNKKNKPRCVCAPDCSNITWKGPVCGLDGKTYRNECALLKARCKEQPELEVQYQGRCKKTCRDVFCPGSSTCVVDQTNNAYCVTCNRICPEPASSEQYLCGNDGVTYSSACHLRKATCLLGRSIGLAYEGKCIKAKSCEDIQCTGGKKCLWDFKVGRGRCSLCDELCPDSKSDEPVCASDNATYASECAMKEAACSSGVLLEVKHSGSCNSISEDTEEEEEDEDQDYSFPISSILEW
# [14] = biological target: Fibroblast growth factor 2 (Homo sapiens) (UniProt P09038); experiment: FGF2 binders on small-molecule microarrays, primary screen, biochemical, small-molecule microarray, 635/667 nm fluorescence (AID 1133); settings: small-molecule microarray binding, FGF2, fluorescence 635/667; higher = more signal
# Chain of Fibroblast growth factor 2 (Homo sapiens) (P09038 whole entry, looked up): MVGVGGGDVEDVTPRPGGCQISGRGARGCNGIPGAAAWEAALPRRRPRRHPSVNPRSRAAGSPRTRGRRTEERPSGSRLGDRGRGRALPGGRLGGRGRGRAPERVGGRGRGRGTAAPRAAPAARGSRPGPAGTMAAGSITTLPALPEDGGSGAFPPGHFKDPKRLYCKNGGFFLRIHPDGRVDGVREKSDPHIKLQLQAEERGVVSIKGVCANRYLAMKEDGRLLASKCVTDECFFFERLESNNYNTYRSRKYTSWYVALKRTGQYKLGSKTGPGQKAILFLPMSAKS
# [15] = mitochondrial membrane potential change in A549 cells, profiling panel, cell-based, JC-1 fluorescence, basal, 24 h, 100 nL (AID 1138); settings: higher = more signal;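 further: A549 lung adenocarcinoma cells under basal conditions with no added stimulus; test concentration not given here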
# Lefty1 = Lefty1 binders on small-molecule microarrays, primary screen, biochemical, small-molecule microarray, 635/667 nm fluorescence (AID 1139); settings: small-molecule microarray binding, fluorescence 635/667; higher = more signal
# [16] = tested on: wheat germ agglutinin (Triticum aestivum), Alexa647-labelled; experiment: wheat germ agglutinin binders on compound microarrays, profiling panel, artefact control for SMM control-protein annotation, biochemical, small-molecule microarray, 635/667 nm fluorescence (AID 1140); settings: WGA-A647 binding, 635 nm fluorescence, higher = more signal;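 further: score merges 667 nm feature emission with signal to noise over triplicate slides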
# [17] = biological target: Luciferin 4-monooxygenase (Photinus pyralis) (UniProt P08659); experiment: firefly luciferase enzyme inhibitors, primary screen, biochemical, luminescence, purified enzyme, 2006 set (AID 1141); settings: SteadyGlo luminescence, 30 min, higher = more signal, called active from +8 up or from −8 down;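 further: cell-free assay with purified firefly luciferase at 100 ng per well in PBS; test concentration not given here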
# Chain of Luciferin 4-monooxygenase (Photinus pyralis) (P08659 whole entry, looked up): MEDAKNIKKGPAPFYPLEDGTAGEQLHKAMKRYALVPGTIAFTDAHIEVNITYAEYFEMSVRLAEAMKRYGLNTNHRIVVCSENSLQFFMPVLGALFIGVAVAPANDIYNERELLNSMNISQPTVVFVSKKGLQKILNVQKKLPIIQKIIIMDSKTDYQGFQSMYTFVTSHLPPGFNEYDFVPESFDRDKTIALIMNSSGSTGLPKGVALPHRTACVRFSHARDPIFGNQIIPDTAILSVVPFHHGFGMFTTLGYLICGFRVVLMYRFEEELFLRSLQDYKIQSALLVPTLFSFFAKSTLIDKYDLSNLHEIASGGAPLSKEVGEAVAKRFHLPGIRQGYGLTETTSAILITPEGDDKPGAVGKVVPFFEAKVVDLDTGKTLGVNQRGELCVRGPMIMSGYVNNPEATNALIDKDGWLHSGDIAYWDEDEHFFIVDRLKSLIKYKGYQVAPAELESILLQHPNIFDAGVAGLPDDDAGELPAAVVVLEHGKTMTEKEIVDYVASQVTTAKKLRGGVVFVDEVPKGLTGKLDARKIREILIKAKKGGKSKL
smiles,measurement,setting,value
[N-]=[N+]=NCc1ccccc1[C@@H]1OC(c2ccc(OCCCO)cc2)=N[C@]1(Cc1ccccc1N=[N+]=[N-])C(=O)O,composite z-score,Albumin (Bos taurus),1
same,composite Z-score,[1],-0.164 (inactive)
same,composite z-score,[2],0.663
same,composite z-score,[3],0.481
same,composite z-score,[4],0.566
same,composite z-score,[5],2.4
same,composite z-score,[6],0.262
same,composite z-score,Sam68 (KHDRBS1),1.31
same,composite z-score,[7],-0.126
same,composite z-score,[8],1.13
same,composite z-score,[9],3.38
same,composite z-score,[10],1.23
same,composite z-score,[11],0.334
same,composite z-score,[12],1.04
same,composite z-score,[13],1.1
same,composite z-score,[14],0.626
same,z-score,[15],-0.652
same,composite z-score,Lefty1,-0.132
same,composite z-score,[16],1.21
same,z-score,[17],-5.68 (inactive)
CCCCCC1=C2CNC(Cc3ccccc3)(C(=O)OC)C=C2C(C)C1=O (stereo not given),composite z-score,Albumin (Bos taurus),0.638
same,composite Z-score,[1],0.881 (inactive)
same,composite z-score,[2],0.183
same,composite z-score,[3],0.0878
same,composite z-score,[4],0.648
same,composite z-score,[5],2.17
same,composite z-score,[6],0.984
same,composite z-score,Sam68 (KHDRBS1),-0.49
same,composite z-score,[7],-1.52
same,composite z-score,[8],-0.86
same,composite z-score,[9],1.01
same,composite z-score,[10],0.515
same,composite z-score,[11],0.563
same,composite z-score,[12],0.837
same,composite z-score,[13],-0.216
same,composite z-score,[14],-0.871
same,z-score,[15],1.04
same,composite z-score,Lefty1,-0.849
same,composite z-score,[16],0.0953
same,z-score,[17],0.423 (inactive)
C=CCC(OC(C)=O)[C@@H]1[C@@H](N(Cc2cccc3ccccc23)C(=O)Cc2ccc(OC)cc2)c2cc(OCCCO)ccc2N1C(=O)c1ccc2ccccc2c1 (stereo not given in full),composite z-score,Albumin (Bos taurus),0.226
same,composite Z-score,[1],-0.0662 (inactive)
same,composite z-score,[2],0.0232
same,composite z-score,[3],-0.143
same,composite z-score,[4],0.331
same,composite z-score,[5],0.481
same,composite z-score,[6],-0.0588
same,composite z-score,Sam68 (KHDRBS1),-0.278
same,composite z-score,[7],0.0839
same,composite z-score,[8],0.0699
same,composite z-score,[9],-0.185
same,composite z-score,[10],-0.322
same,composite z-score,[11],0.321
same,composite z-score,[12],0.475
same,composite z-score,[13],0.792
same,composite z-score,[14],-0.0926
same,z-score,[15],0.0343
same,composite z-score,Lefty1,0.143
same,composite z-score,[16],0.453
same,z-score,[17],0.851 (inactive)
CC(=O)NCCCC[C@@H]1NC(=O)[C@H]2C[C@@H](C(=O)NCCCCCCNC(=O)CS)[C@@H](c3cccc(OCCO)c3)N2C1=O,composite z-score,Albumin (Bos taurus),-0.637
same,composite Z-score,[1],0.381 (inactive)
same,composite z-score,[2],-0.0647
same,composite z-score,[3],-0.108
same,composite z-score,[4],0.592
same,composite z-score,[5],1.84
same,composite z-score,[6],0.537
same,composite z-score,Sam68 (KHDRBS1),1.28
same,composite z-score,[7],0.487
same,composite z-score,[8],0.447
same,composite z-score,[9],3.57
same,composite z-score,[10],0.937
same,composite z-score,[11],0.612
same,composite z-score,[12],-0.256
same,composite z-score,[13],1.36
same,composite z-score,[14],1.63
same,z-score,[15],-0.0905
same,composite z-score,Lefty1,0.0938
same,composite z-score,[16],0.184
same,z-score,[17],-0.399 (inactive)
CC(C)c1nc2cc(Br)ccc2c(=O)o1,composite z-score,Albumin (Bos taurus),0.915
same,composite Z-score,[1],0.19 (inactive)
same,composite z-score,[2],0.0493
same,composite z-score,[3],-0.0424
same,composite z-score,[4],0.738
same,composite z-score,[5],0.92
same,composite z-score,[6],0.0912
same,composite z-score,Sam68 (KHDRBS1),0.711
same,composite z-score,[7],-0.552
same,composite z-score,[8],1.09
same,composite z-score,[9],0.405
same,composite z-score,[10],0.854
same,composite z-score,[11],0.224
same,composite z-score,[12],0.871
same,composite z-score,[13],0.296
same,composite z-score,[14],-0.357
same,z-score,[15],0.48
same,composite z-score,Lefty1,-0.0283
same,composite z-score,[16],0.834
same,z-score,[17],0.672 (inactive)
CCOC(=O)C1=CCC(c2cc3ccccc3[nH]2)N(CCN2CC(C(=O)OCC)=CCC2c2cc3ccccc3[nH]2)C1 (stereo not given),composite z-score,Albumin (Bos taurus),0.656
same,composite Z-score,[1],0.0551 (inactive)
same,composite z-score,[2],0.15
same,composite z-score,[3],-0.108
same,composite z-score,[4],0.521
same,composite z-score,[5],4.05
same,composite z-score,[6],0.674
same,composite z-score,Sam68 (KHDRBS1),1.29
same,composite z-score,[7],0.106
same,composite z-score,[8],1.14
same,composite z-score,[9],1.65
same,composite z-score,[10],1.22
same,composite z-score,[11],0.142
same,composite z-score,[12],0.974
same,composite z-score,[13],0.748
same,composite z-score,[14],0.0905
same,z-score,[15],-1.43
same,composite z-score,Lefty1,0.24
same,composite z-score,[16],1
same,z-score,[17],1.77 (inactive)
